# Source: PubChem
# FLuc modulator – inhibits or activates purified firefly luciferase, miR-21 counter-screen; P08659; purified FLuc, Km substrates, luminescence inhibition; Potency, µM (top dose mostly 57.5 µM), without a hit: top-dose activity change, negative = inhibition, most hits filed as inhibitors; actives 6.9% (n = 360,000); AID 588342;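 further: plate controls were vehicle for no effect and reference inhibitor for full effect; nearly all actives have a fitted effect of over 55% in size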
# Target sequence (P08659 whole entry, looked up): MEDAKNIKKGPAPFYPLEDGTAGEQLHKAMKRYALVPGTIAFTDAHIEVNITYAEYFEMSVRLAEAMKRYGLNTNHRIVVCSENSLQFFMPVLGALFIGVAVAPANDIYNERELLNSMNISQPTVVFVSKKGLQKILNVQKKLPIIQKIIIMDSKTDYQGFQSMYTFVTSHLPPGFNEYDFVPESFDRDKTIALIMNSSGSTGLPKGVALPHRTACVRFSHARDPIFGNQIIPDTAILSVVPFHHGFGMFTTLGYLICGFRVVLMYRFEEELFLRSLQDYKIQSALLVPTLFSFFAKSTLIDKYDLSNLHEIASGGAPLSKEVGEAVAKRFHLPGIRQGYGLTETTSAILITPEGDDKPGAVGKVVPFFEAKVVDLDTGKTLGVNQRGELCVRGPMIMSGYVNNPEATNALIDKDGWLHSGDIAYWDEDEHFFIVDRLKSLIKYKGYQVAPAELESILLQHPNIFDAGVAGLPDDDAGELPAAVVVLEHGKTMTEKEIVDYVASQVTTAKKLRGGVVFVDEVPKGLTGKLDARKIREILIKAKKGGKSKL
#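 Purified P. pyralis luciferase (10nM final) with 10uM D-luciferin and 10uM ATP (Km levels) in 50mM Tris acetate pH 7.5, 10mM Mg acetate, 0.01% Tween-20, 0.05% BSA; qHTS 6-point titration, ~60 µM downward; luminescence read.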
# Rab9 promoter act – activates the Rab9 promoter; Huh7 Rab9 promoter-luciferase reporter, luminescence, 24 h; Potency, µM (series often up to 9.22 µM), for inactives: at the highest dose activation, negative = inhibition, hits mostly activators; actives 2.8% (n = 320,000); further: % of control where 0% means no effect; nearly all actives have a fitted effect of over 60% in size
#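 Measured in stably transfected Huh7 cells bearing a Rab9 promoter–luciferase construct: 24 h compound treatment at 37 °C, followed by luminescence detection.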
# NPC1 promoter act – activators of NPC1 promoter | Potency, µM (highest dose often 9.22 µM), for the others: at the top dose activation, most hits filed as activators | actives 2.4% (n = 320,000) | AID 485313 | Huh7 NPC1 promoter luciferase reporter, 24 h; further: % of control where 0% means no effect; nearly all actives have a fitted effect of over 60% in size
#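 Luciferase expression driven by the NPC1 promoter was measured in stably transfected Huh7 cells after a 24 h compound incubation, using a luciferase reagent and a luminescence read.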
# ELG1 genotoxic – genotoxicity induction in ELG1-luciferase HEK293T cells | HEK293T ELG1-luciferase reporter, luminescence, 16 h | Potency, µM (doses to about 46 µM), for inactives: top-dose activity change, positive = activation, usual class: activators | actives 1.3% (n = 330,000) | AID 504466; further: % of control where 0% means no effect; nearly all actives have a fitted effect of over 60% in size
#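 Screening used a luciferase reporter fused to human ELG1 in HEK293T cells. Luminescence was read on a CCD plate imager after 16 hr exposure and 30 min ONE-Glo incubation.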
# SMN2 splice up – increases expression of the SMN2 splice variant; HEK293 SMN2-luciferase splicing reporter, luminescence, 30-36 h; Potency, µM (series often up to 46.1 µM), inactives show at the top dose activity change, positive = activation, most hits filed as activators; actives 2.8% (n = 210,000); further: % of control where 0% means no effect; nearly all actives have a fitted effect of over 55% in size
#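 HEK293 cells carry an SMN2 […]–luciferase reporter in which exon 7 inclusion puts luciferase in frame. Cells were plated 10-12 h before compound addition, then incubated 30-36 h at 37C. ONE-Glo luminescence was read; sodium butyrate at 4.5 mM final served as control.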
# ELG1 repair inh – inhibitors of ELG1-dependent DNA repair in HEK293T cells; HEK293T ELG1-luciferase reporter, luminescence, 16 h; DNA damage induced by 5-fluorouridine; Potency, µM (top dose mostly 46.1 µM), for inactives: at the top dose activity change, negative = inhibition, actives largely listed as inhibitors; actives 2.3% (n = 330,000); further: on the % scale 0 is the no-effect control and ±100 the full control effect; nearly all actives have a fitted effect of over 55% in size
#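 5-Fluorouridine DNA damage + compound/DMSO, 2,000 cells/well, 16 h, 37 °C/5% CO2. ONE-Glo, 30 min RT, luminescence. Readout = decrease in reporter signal.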
# * hit, by the source's call; ? = inconclusive; . = no result shown; [ ] = dose if it differs, or a comment. Compounds with a hit are over-represented: about 9.3% of the library has one in this group of screens. The call rests on the fitted dose curve; in most records, active means well fitted curve in the direction sought with a large enough effect; inconclusive means small, poorly fitted or top-dose-only effect, or another doubt; inactive means no such curve, though single readings can be large; an effect the other way counts as inactive or inconclusive. Potency means the concentration at half of the fitted maximal effect.
SMILES,FLuc modulator,Rab9 promoter act,NPC1 promoter act,ELG1 genotoxic,SMN2 splice up,ELG1 repair inh
CSc1n[nH]c(NCc2ccc(C)cc2)n1,24µM*,?,29%,?,16µM*,?
CCCCn1cnc2sc(-c3ccccc3)cc2c1=O,5.4µM*,1.6µM*,1.4µM*,?,24%,?
O=C(CCCC(=O)OCC(=O)c1cccs1)Nc1ccc(Oc2ccccc2)cc1,21µM*,-2%,1%,-3%,5%,0%
CC1=C(C(=O)Nc2ccc(CC(=O)NCc3ccc(OC(C)C)cc3)cc2)SCCO1,2.7µM*,12%,?,9.2µM*,.,?
Cc1ccc(C=NCc2ccncc2)c(O)c1,-10%,-7%,0%,-1%,3%,3%
O=C(N/N=C/c1ccc(C(F)(F)F)cc1)c1ccc(O)cc1,11µM*,11%,16%,13%,6%,?
Cc1ccc(S(=O)(=O)NCC(=O)OCC(=O)N(C)C2CCCCC2)cc1,5%,-8%,1%,0%,.,?
O=C(O)C1CCN(C(=O)COc2ccc3c4c(c(=O)oc3c2)CCCC4)CC1,-21%,-7%,0%,2%,.,?
CC(=O)NS(=O)(=O)c1ccc(N=NN2CCCCC2)cc1,2%,1%,-2%,2%,2%,14%
COc1ccc(-c2c(C#CC(C)(C)O)c3ccccc3n2C)cc1,.,.,.,0%,.,-5%
Cn1cc(C(=O)N/N=C/c2cccc(O)c2)ccc1=O,-6%,11%,-9%,0%,2%,-2%
CC(=O)Oc1ccc(N(C(C)=O)S(=O)(=O)c2ccc3ccccc3c2)cc1,-11%,4%,-4%,-6%,.,21µM*
Cc1ccc2scc(N3CCCCC3C)c(=O)c2c1 (stereo unspecified),0.95µM*,.,.,.,.,.
Cn1ccc(C(=O)Nc2ccc3c(c2)OCCO3)n1,?,0.71µM*,0.89µM*,5.8µM*,.,?
O=C(Nc1ccc2c(c1)OCO2)OCc1ccccc1,6µM*,1.3µM*,1.6µM*,?,20µM*,?
COc1ccc(-c2oc3ncnc(NCCCN4CCOCC4)c3c2-c2ccc(OC)cc2)cc1,2%,-3%,-1%,-4%,-16%,16µM*
C/C(=N/NC(=O)CNC(=O)c1ccccn1)c1ccccc1,0%,-1%,1%,-2%,.,?
CCOC(=O)c1ccc2[nH]c3ccccc3c2c1,19µM*,?,18%,10%,?,?
C=CCNC(=S)/N=c1\sccn1C,-9%,4%,1%,-1%,5%,15%
Cc1ccc(-c2n[nH]c(=S)n2/N=C/c2c(C)[nH]n(-c3ccccc3)c2=O)cc1,12µM*,1%,-2%,-1%,-28%,-15%
Cc1ccc(C(O)C(=O)c2ccco2)cc1 (stereo unspecified),6%,3%,-2%,-2%,.,23%
NC(=O)COc1ccc(C(=O)/C=C2/C(=O)Nc3ccccc32)cc1,11µM*,-5%,3%,15%,.,-3%
COc1ccc(C(CNC(=O)c2cc(S(=O)(=O)N3CCN(c4ccccc4)CC3)ccc2Cl)N(C)C)cc1 (stereo unspecified),.,.,.,-2%,.,?
O=C(c1ccc(F)cc1)N1c2ncnn2C2(CCCCC2)[C@@H]2CCCC[C@@H]21,2%,.,.,.,.,.
COc1ccc(/C=N/NC(=O)CNC(=O)c2ccc3c(c2)OCCO3)c(C(=O)O)c1OC,24µM*,0%,1%,0%[9.26 µM],.,16%
SMILES,FLuc modulator,Rab9 promoter act,NPC1 promoter act,ELG1 genotoxic,SMN2 splice up,ELG1 repair inh
CCOc1ccc(/C=N/NC(=O)NC23CC4CC(CC(C4)C2)C3)cc1O,?,-2%,0%,-6%,.,?
CCOC(=O)C1=C(C)Nc2sc(C(=O)c3ccc(C)cc3)c(N)c2C1c1ccc(C(=O)OC)cc1 (stereo unspecified),4%,-6%,-10%,9%,19%,?
CCn1ncc(Br)c1C(=O)N(C)C12CC3CC(CC(C3)C1)C2,-1%,-4%,-1%,-7%,-20%,?
O=C(CC1SC(N2CCCCC2)=NC1=O)Nc1ccc(C(=O)NCc2ccccc2)cc1 (stereo unspecified),.,.,.,0%,.,11%
O=C(C1=C[C@@H](c2csc3ccccc23)C[C@@H](OCc2ccc(CO)cc2)O1)N1CCN(Cc2ccc3c(c2)OCO3)CC1,-1%,-2%,-4%,-11%,.,9.2µM*
O=C(Cc1ccc(F)cc1)N/N=C/c1ccccn1,1%,-2%,1%,1%,3%,5%
COc1ccccc1/C=C1\CCC(C2CCCC2)C1=O (stereo unspecified),19µM*,21%,18%,15%,.,?
COc1ccc(N2C(=O)c3ccccc3NC2c2cccnc2)cc1 (stereo unspecified),1%,-7%,9%,9%,15%,?
C(=N\NC1=Nc2cccc3cccc1c23)/c1cccnc1,4.8µM*,2.5µM*,3.5µM*,?,11µM*,?
O=C(OCc1ccccc1)c1ccc2c(c1)-c1ccccc1C2=O,?,?,?,10µM*,13µM*,?
COc1ccc(NC(=O)Nc2nnc(C(C)C)s2)cc1,21µM*,?,3.5µM*,?,26%,?
CCN(CC(=O)Nc1ccc(NC(C)=O)cc1)C(=O)c1cc2ccccc2oc1=O,-18%,-3%,-6%,2%,.,9%
CCN(CC)C(=O)C1CCCN(c2ncnc3c2cnn3-c2cccc(C)c2)C1 (stereo unspecified),?,-7%,-3%,?,-18%,?
O=C(Nc1cc2c3c(c1)CC(=O)N3CCC2)c1ccc(Br)cc1,15µM*,0%,0%,11%,.,?
Cc1ccc(NC(=O)C(=O)NC2CCCCC2)cc1,?,1.1µM*,1.6µM*,?,5µM*,?
COc1ccc(OC)c(NC(=O)c2sc3ncnc(N4CCN(c5ccccn5)CC4)c3c2C)c1,-2%,3%,0%,-9%,.,2.6µM*
CCOC(=O)c1cnc(SC)nc1N,-9%,-1%,-1%,12%,-10%,?
O=S(=O)(c1ccc(OCc2nc3ccccc3s2)c(Cl)c1)N1CCOCC1,-19%,?,?,9.2µM*,19%,?
CC12CCC(C(=O)Nc3nc4ccccc4s3)(OC1=O)C2(C)C (stereo unspecified),17µM*,?,?,?,?,?
Cc1nc(Nc2ccc(Cl)cc2Cl)sc1C(=O)Nc1ccccc1,17µM*,4%,-2%,-1%,-12%,?
Cc1cc(=O)oc2cc(NC(=O)CN3C(=O)NC(C)(c4ccccc4)C3=O)ccc12 (stereo unspecified),-4%,1%,0%,-6%,.,8%
COc1ccc(C(=S)NC2CCCCC2)cc1,12µM*,?,8%,10%,.,?
